Eight molecules from PubChem BioAssay (NCI) can be followed below.

Test systems include SK-MEL-2 melanoma; EKVX NSCLC; SN12C renal; UO-31 renal; TK-10 renal; ACHN renal; CAKI-1 renal; A498 renal; CCRF-CEM leukemia; MOLT-4 leukemia; SR leukemia; RPMI-8226 leukemia; OVCAR-8 ovarian; OVCAR-4 ovarian; SK-OV-3 ovarian; IGROV1 ovarian; OVCAR-3 ovarian; HS 578T breast; NCI/ADR-RES ovarian; OVCAR-5 ovarian.
Holding throughout (experiment): NCI-60 one-dose screen, 48 h (100 = growth as untreated, 0 = no growth, -100 = all killed)
Common to all, as to settings: 10 µM unless noted

This is part of a sample that, as a whole, favours compounds with a hit. Of some 83,000 tested, about 20% had one in any assay.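 Note: values are percent growth. 100 is the growth of untreated cells, values between 100 and 0 indicate rising inhibition; between -100 and 0 indicates cell death.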 Values without a mark were called inactive. Calls of active or inactive are those of the source. The calls were made as follows: active = growth percent below 10; inactive = the rest.

Regarding `Cc1cc(=O)oc2cc(O)cc(O)c12`, the growth with SK-MEL-2 melanoma is 107%; with EKVX NSCLC it was 99.3%; with SN12C renal it was 102%; in the assay on UO-31 renal it was 83.5%; in the assay on TK-10 renal it was 97.8%; in the assay on ACHN renal it was 102%. For the same molecule, the growth in the assay with CAKI-1 renal is 94.6%; in the assay with A498 renal, 117%; in the assay with CCRF-CEM leukemia, 107%; in the assay on MOLT-4 leukemia, 99.8%; with SR leukemia it was 106%; in the assay with RPMI-8226 leukemia, 111%. Moreover, the growth in the assay on OVCAR-8 ovarian was 105%; in the assay with OVCAR-4 ovarian, 104%; with SK-OV-3 ovarian, 104%; in the assay with IGROV1 ovarian, 108%; in the assay with OVCAR-3 ovarian, 99.2%; with HS 578T breast, 106%. In addition, the growth in the assay with NCI/ADR-RES ovarian was 108%.
With `O=C(c1ccc(O)c(Br)c1)c1ccc(O)c(Br)c1`, the growth with SK-MEL-2 melanoma was 105%; in the assay on EKVX NSCLC, 112%; in the assay with SN12C renal, 94.4%; in the assay with UO-31 renal, 98.5%; in the assay with TK-10 renal, 99.4%; with ACHN renal, 102%. Further, the growth with CAKI-1 renal is 119%; in the assay with A498 renal it was 93.9%; with CCRF-CEM leukemia it was 109%; with RPMI-8226 leukemia, 99.5%; with OVCAR-8 ovarian, 106%; in the assay with OVCAR-5 ovarian, 110%. In addition, the growth is 103% with OVCAR-4 ovarian; 116% in the assay on SK-OV-3 ovarian; 114% with IGROV1 ovarian; 114% with OVCAR-3 ovarian; 113% in the assay on HS 578T breast; 105% in the assay with NCI/ADR-RES ovarian.
Turning to `CN1CCC(CN2c3ccccc3Sc3ccccc32)C1` (stereo unspecified), the growth in the assay with SK-MEL-2 melanoma was 114%; with EKVX NSCLC, 107%; with SN12C renal, 97.1%; in the assay on UO-31 renal it was 60.2%; in the assay on TK-10 renal, 92%; in the assay on ACHN renal, 86.1%. In addition, the growth in the assay with CAKI-1 renal was 79.4%; in the assay on A498 renal, 109%; in the assay with MOLT-4 leukemia, 79.1%; in the assay on SR leukemia, 79.2%; with RPMI-8226 leukemia it was 78.7%; in the assay on OVCAR-5 ovarian, 84.1%. Moreover, the growth in the assay on OVCAR-4 ovarian was 94.4%; with SK-OV-3 ovarian, 109%; with OVCAR-3 ovarian, 88.8%; in the assay on HS 578T breast it was 86.1%; in the assay with NCI/ADR-RES ovarian it was 85.8%.
Consider `CN=C(N)N/N=C(\C)c1ccc2c(c1)Cc1ccccc1-2`, for which the growth with SK-MEL-2 melanoma was -51.8% (active); in the assay with EKVX NSCLC it was 1.95% (active); with SN12C renal, -40.5% (active); with UO-31 renal it was -87.9% (active); in the assay with TK-10 renal it was -75% (active); in the assay on ACHN renal it was -92.1% (active). Moreover, the growth with CAKI-1 renal is -53.9% (active); in the assay with A498 renal, -8.05% (active); in the assay with CCRF-CEM leukemia it was -35.2% (active); in the assay with MOLT-4 leukemia, -63% (active); in the assay on SR leukemia, -62.4% (active); with RPMI-8226 leukemia, -20.7% (active). The growth in the assay with OVCAR-8 ovarian was -66.9% (active); in the assay with OVCAR-5 ovarian, -69.1% (active); in the assay on SK-OV-3 ovarian, -74.8% (active); with IGROV1 ovarian it was 20.5%; in the assay with OVCAR-3 ovarian, -88.1% (active); in the assay with HS 578T breast, -19.1% (active). Moreover, the growth with NCI/ADR-RES ovarian was -29.7% (active).
Consider `OC(c1cc(C23CC4CC(CC(C4)C2)C3)nc2c(Cl)cc(Cl)cc12)C1CCCCN1` (stereo unspecified), for which the growth is -73.5% (active) in the assay with SK-MEL-2 melanoma; -33.6% (active) with EKVX NSCLC; -61.4% (active) in the assay on SN12C renal; -83.3% (active) in the assay with UO-31 renal; -88.1% (active) in the assay on TK-10 renal; -70.1% (active) with ACHN renal. The growth with CAKI-1 renal is -54.5% (active); in the assay with A498 renal, -1.09% (active); in the assay on MOLT-4 leukemia it was -53.2% (active); in the assay on SR leukemia, -60.1% (active); with RPMI-8226 leukemia it was -45.4% (active); in the assay on OVCAR-8 ovarian, -53.9% (active). Besides, the growth in the assay with OVCAR-5 ovarian was -56% (active); in the assay on OVCAR-4 ovarian, -78.2% (active); with SK-OV-3 ovarian, -10.3% (active); in the assay with IGROV1 ovarian, -61.7% (active); in the assay with OVCAR-3 ovarian, -89.9% (active); with HS 578T breast it was -49.9% (active). Also, in the assay with NCI/ADR-RES ovarian, the growth was -51.2% (active).
As to `O=C(/C=C/c1ccccc1)c1ccccc1O`, the growth is 98.6% with SK-MEL-2 melanoma; 89.2% in the assay on EKVX NSCLC; 92.1% in the assay on SN12C renal; 64.6% in the assay with UO-31 renal; 94.3% in the assay with TK-10 renal; 87% in the assay with ACHN renal. Also, the growth in the assay on CAKI-1 renal was 75.2%; with A498 renal, 98.3%; in the assay with MOLT-4 leukemia it was 70.2%; in the assay on RPMI-8226 leukemia it was 26.6%; in the assay with OVCAR-8 ovarian it was 87.7%; in the assay on OVCAR-5 ovarian, 91.1%. In addition, the growth in the assay on OVCAR-4 ovarian was 87.6%; in the assay with SK-OV-3 ovarian, 107%; in the assay with IGROV1 ovarian, 76.5%; in the assay with OVCAR-3 ovarian it was 89%; with HS 578T breast, 94.7%; in the assay on NCI/ADR-RES ovarian, 93.8%.
`Clc1ccc(Cc2nc3ccccc3s2)cc1`: the growth with SK-MEL-2 melanoma is 110%; in the assay on EKVX NSCLC it was 86.5%; in the assay on SN12C renal, 86.1%; with UO-31 renal, 61.2%; in the assay on TK-10 renal, 119%; with ACHN renal, 98.5%. Moreover, the growth is 96.3% in the assay on CAKI-1 renal; 117% in the assay on A498 renal; 92.6% in the assay with MOLT-4 leukemia; 84.4% in the assay on SR leukemia; 101% with RPMI-8226 leukemia; 102% in the assay on OVCAR-8 ovarian. For the same molecule, the growth with OVCAR-4 ovarian is 91%; with SK-OV-3 ovarian it was 128%; in the assay on IGROV1 ovarian, 91.7%; in the assay with OVCAR-3 ovarian it was 98.1%; with HS 578T breast, 100%; with NCI/ADR-RES ovarian, 94.9%.
`CCOc1ccc(C(CN2CCOCC2)C(C)=O)cc1OC` (stereo unspecified): the growth in the assay on SK-MEL-2 melanoma was 111%; with EKVX NSCLC, 96.2%; in the assay on SN12C renal, 86.6%; in the assay on UO-31 renal, 75.4%; with TK-10 renal, 49.8%; in the assay on ACHN renal it was 79.6%. Besides, the growth in the assay with CAKI-1 renal was -89.9% (active); in the assay with A498 renal, 92.2%; in the assay on MOLT-4 leukemia, 87.2%; in the assay on SR leukemia, 65.2%; in the assay on RPMI-8226 leukemia, 62.3%; in the assay on OVCAR-8 ovarian it was 96.3%. Also, the growth was 98.2% in the assay with OVCAR-4 ovarian; 99.4% in the assay on SK-OV-3 ovarian; 113% with IGROV1 ovarian; 88.3% in the assay with OVCAR-3 ovarian; 97.7% in the assay with HS 578T breast; 107% in the assay on NCI/ADR-RES ovarian.
